Screens (PubChem BioAssay)
GPR151 ag: human GPR151 activation. AID 1508602. PathHunter beta-arrestin GPR151 cells, luminescence. 650,000 compounds, 1% hits. activation, % at 11.2 µM; in the data active means activation above about 4.9%;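 further: 0% = median of compound wells and 100% = cells with positive control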
TEAD-YAP inh: TEAD-YAP interaction inhibition; HEK-TIYL cells, TEAD-Gal4/YAP UAS-luciferase luminescence; inhibition, % at 9.12 µM; 640,000 compounds, 1.4% hits; AID 1259422; in the data active means inhibition above about 32%;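 further: 0% = median of test compound wells and 100% = reference inhibitor wells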
FBW7 activator: human FBW7 E3 ligase activation, primary screen; Q969H0; AlphaScreen FBW7–phospho-cyclin E peptide binding, activator screen; normalized activity (activation), % at 26.1 µM; 650,000 compounds, 0.13% hits; AID 1259310; in the data active means normalized activity above about 1.9%;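 further: purified mutant Fbw7 with reduced substrate affinity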
MITF primary: human MITF inhibition, primary screen | O75030 | AlphaScreen MITF homodimerization, bead proximity signal | inhibition, % at 2.6 µM | 650,000 compounds, 0.91% hits | AID 1259374; in the data active means inhibition above about 50%;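 further: 0% = vehicle wells with protein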
Target sequence (O75030 whole entry, looked up): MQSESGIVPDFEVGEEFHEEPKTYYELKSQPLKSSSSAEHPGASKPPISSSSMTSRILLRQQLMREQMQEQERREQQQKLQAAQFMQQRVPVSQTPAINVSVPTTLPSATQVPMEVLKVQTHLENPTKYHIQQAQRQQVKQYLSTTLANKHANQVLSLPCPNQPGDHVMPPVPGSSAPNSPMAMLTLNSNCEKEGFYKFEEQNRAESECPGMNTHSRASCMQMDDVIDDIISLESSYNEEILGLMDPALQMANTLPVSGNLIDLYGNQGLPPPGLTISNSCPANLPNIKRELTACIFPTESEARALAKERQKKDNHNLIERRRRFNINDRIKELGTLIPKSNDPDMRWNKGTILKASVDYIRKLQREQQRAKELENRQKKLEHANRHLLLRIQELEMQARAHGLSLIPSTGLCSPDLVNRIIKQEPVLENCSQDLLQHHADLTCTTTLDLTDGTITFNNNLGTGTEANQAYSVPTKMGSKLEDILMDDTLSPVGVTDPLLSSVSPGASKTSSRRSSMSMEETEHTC
MITF inh conf: human MITF inhibition, confirmation. 4,700 compounds, 16% hits. AID 1259372. inhibition, % at 2.6 µM. AlphaScreen MITF homodimerization, biotin/His-MITF beads. shares compounds with MITF primary;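 active means inhibition above a cutoff derived from the DMSO control wells, cut at about 28% in these data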;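 further: 0% = MITF dimer wells with DMSO only; inhibitors lower the bead chemiluminescence by keeping MITF from dimerizing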
AS interf DR: AlphaScreen optical interference, dose response counter-screen; shares compounds with MITF primary; AlphaScreen optical interference counterscreen, cell-free; IC50, µM; 480 compounds, 6% hits; AID 1259373; call rule not given here
AS interf ctr: counter-screen: compounds optically interfering with AlphaScreen; shares compounds with MITF primary; LysRS AlphaScreen counterscreen, signal interference, triplicate; inhibition, % at 2.6 µM; 4,700 compounds, 7.6% hits;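 active means inhibition above a cutoff derived from the DMSO control wells, cut at about 30% in these data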
Numbers without * were called inactive. Hits are enriched below; roughly 3.4% of the tested compounds scored in any of these assays.

`O=C(CN1CCCCC1)Nc1c2c(nc3ccccc13)CCC2` gave GPR151 ag -1, TEAD-YAP inh 2, FBW7 activator 0, MITF primary 53*, MITF inh conf 17 and AS interf ctr 16.
CC(NC(=O)C12CC3CC(CC(C3)C1)C2)C(=O)NNC(=O)c1ccncc1 (stereo not given) was read as GPR151 ag 0, TEAD-YAP inh 9, FBW7 activator 0 and MITF primary -1.
CCOC(=O)C1CCN(Cc2nc3ccc(Cl)cc3n2CCO)CC1 was read as GPR151 ag 1, TEAD-YAP inh -3, FBW7 activator 0, MITF primary 72*, MITF inh conf 8 and AS interf ctr 14.
For CC(C)Sc1ccc(-c2ccccc2C=O)cn1 the results were GPR151 ag 0, TEAD-YAP inh 0, FBW7 activator 0, MITF primary 114*, MITF inh conf 6 and AS interf ctr 8.
For CC(C)C/C=N/NC(=O)c1ccc2c(c1)NC(=O)C(C)(C)O2 the results were GPR151 ag 0, TEAD-YAP inh -13, FBW7 activator 0, MITF primary 60*, MITF inh conf 9 and AS interf ctr 13.
`CCOC(=O)C1CCCN(C2CC(=O)N(c3ccc(F)cc3)C2=O)C1` (stereo not given) gave GPR151 ag 0, TEAD-YAP inh 5, FBW7 activator 0 and MITF primary -2.
Screening OC1(c2nnc(-c3ccccc3)o2)c2ccccc2-c2ccccc21 returned GPR151 ag 1, TEAD-YAP inh 3, FBW7 activator 0 and MITF primary -4.
COc1ccc(CN2CCC(N3CCN(c4ccccc4)CC3)CC2)c(OC)c1 was read as GPR151 ag -1, TEAD-YAP inh 18, FBW7 activator 0, MITF primary 60*, MITF inh conf -9 and AS interf ctr -1.
For O=C(c1ccc(I)cc1)N1CCCc2ccccc21 the results were GPR151 ag 1, TEAD-YAP inh 14, FBW7 activator 0 and MITF primary -4.
CN1CCC(N(C)CC(O)COC(c2ccc(F)cc2)c2ccc(F)cc2)CC1 (stereo not given) was read as GPR151 ag -1, TEAD-YAP inh 3, FBW7 activator 0, MITF primary 60*, MITF inh conf -11 and AS interf ctr 4.
For Cc1ccc(C(C)(C)C)c(OCCCn2ccnc2)c1 the results were GPR151 ag -1, TEAD-YAP inh -14, FBW7 activator 0 and MITF primary 22.
`Cc1ccc(NC(=O)CCc2nnc3ccc(N4CCC(C(N)=O)CC4)nn23)cc1` gave GPR151 ag 0, TEAD-YAP inh -3, FBW7 activator 0 and MITF primary 5.
Screening COc1ccc(CN2CCN(CC3CC=CCC3)CC2)c(OC)c1OC (stereo not given) returned GPR151 ag 1, TEAD-YAP inh 12, FBW7 activator 0, MITF primary 66*, MITF inh conf -19 and AS interf ctr -2.
`CC(C)NC(=O)c1ccccc1NS(=O)(=O)Cc1ccccc1` gave GPR151 ag 0, TEAD-YAP inh 15, FBW7 activator 1 and MITF primary 14.
Screening CCOc1cc(C2c3c([nH][nH]c3=O)CC(C)(O)C2C(=O)OC)ccc1O (stereo not given) returned GPR151 ag 1, TEAD-YAP inh 2, FBW7 activator 0 and MITF primary 6.
`CCN(CC)CCCOc1ccc2ccccc2c1` gave GPR151 ag 0, TEAD-YAP inh -24, FBW7 activator 0, MITF primary 66*, MITF inh conf -7 and AS interf ctr -4.
For COCCNCCCOc1ccc(C(C)(C)c2ccccc2)cc1 the results were GPR151 ag -1, TEAD-YAP inh 10, FBW7 activator 0, MITF primary 85*, MITF inh conf 2 and AS interf ctr 7.
For COc1cc(CN2CCN(C3CCN(Cc4ccccc4)CC3)CC2)cc(OC)c1OC the results were GPR151 ag -1, TEAD-YAP inh 3, FBW7 activator 0, MITF primary 59*, MITF inh conf -5 and AS interf ctr -2.
Screening CCOC(=O)CC(NC(=O)Cc1ccccc1)c1ccccc1Cl (stereo not given) returned GPR151 ag -1, TEAD-YAP inh -1, FBW7 activator 0 and MITF primary -1.
